# Screening results deposited in PubChem BioAssay by National Center for Advancing Translational Sciences (NCATS).
# Compounds with a hit are over-represented: about 12% of the library has one in this group of screens.
# Cycloheximide cs = counter-screen for Shiga toxin inhibitors: cycloheximide protein synthesis inhibition; cell reporter, cycloheximide protein synthesis inhibition counterscreen; max response, %; 300,000 compounds, 12% hits; in the data active means max response mostly above about 13%, no sharp cut-off; inactive means mostly below about 14%; further: read at 38.3 µM for the half of the compounds with a filed dose; 0% is about no effect
# NS1 inh = influenza NS1 inhibition. Potency, µM (highest dose often 46.1 µM), for the others: at the highest dose activity, positive = more growth. 270,000 compounds, 0.4% hits; further: potency means the concentration at half of the fitted maximal effect; actives are rising curves; nearly all actives have a fitted effect of over 50% in size
#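 A cell-based growth assay was used: compounds that relieve NS1-induced slow growth of budding yeast raise OD600. Assay medium was yeast nitrogen base with ammonium sulphate and -URA supplement, pH 6.0, with 2% galactose.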
# SARS PLpro yeast = SARS-CoV PLP inhibition in yeast | 330,000 compounds, 0.19% hits | S. cerevisiae expressing SARS-CoV PLpro, growth rescue | AID 485353 | Potency, µM (titrated, usually from 32.9 µM), inactives show top-dose activity, positive = growth rescue, usual class: activators; further: potency means the concentration at half of the fitted maximal effect; 0% is about no effect; nearly all actives have a fitted effect of over 55% in size
# Shiga toxin inh = inhibitors of Shiga toxin in Vero cells; Vero cells, Shiga toxin protein synthesis inhibition reporter; inhibition, % at 38.7 µM; 290,000 compounds, 9.2% hits; AID 2315; in the data active means inhibition mostly above about 28%, no sharp cut-off; inactive means mostly below about 43%; further: 0% is about no effect
# * hit, by the source's call; i = inactive; ? = inconclusive; . = no result shown; [ ] = remark or other dose. Unless noted, the call rests on the fitted dose curve.
SMILES,Cycloheximide cs,NS1 inh,SARS PLpro yeast,Shiga toxin inh
N/C(=N\OC(=O)CCCc1ccccc1)c1ccccn1,35*,-16%,-21%,54*
CC(C)(C)c1cc(CCC(=O)NCc2ccccn2)cc(C(C)(C)C)c1O,2,-1%,-3%,35
Cc1ccc(NC(=S)Nc2cc(-c3ccccc3)[nH]n2)cc1Cl,13*,.,-5%,48*
O=C(O)c1ccc([N+]2=Cn3c(nc4ccccc43)C2)cc1,.,0%,.,.
S=C(NCCc1ccccc1)N1CCc2ccccc2C1,67*,-8%,-3%,116*
Cc1cc(NC(=O)CSc2nnc(-c3ccco3)o2)no1,-1,-1%,.,-8
CC(C)c1nc2oc3c(=O)[nH]cnc3c2c2c1CCC2,-2,-3%,1%,2
O=C1C(Cl)=C(NCc2cccnc2)C(=O)c2ccccc21,22*,-6%,-9%,45*
Cc1ccc(S(=O)(=O)N(C)c2ccc(OCC(=O)Nc3ccc(C(=O)N(C)C)cc3)cc2)cc1C,.,.,-3%,.
Cn1c(SCc2ccccc2F)nnc1-c1cnccn1,75*,-10%,0%,111*
Cc1ccc2cccc(OCCCOc3ccccc3F)c2n1,25*,-43%,0%,.
COc1cccc(C(=O)NCCSc2ccc(F)cc2)c1,39*,.,-4%,57*
Cc1ccc(C(=O)Nc2cccc(C(=O)NCc3ccco3)c2)cc1,19*,-19%,?,35*
CC(C)(C)C(=O)Nc1ccc(C(=O)NNC(=O)Cc2ccccc2)cc1,15*,-10%,7%,12
CC(C)C(NC(=O)OCc1ccccc1)C(=O)OCC(=O)N1CCCCC1 (stereo not drawn),44*,-7%,-7%,69*
Cc1ccc2nc(N3C(=O)CNC3=S)sc2c1,47*,-59%,-6%,56*
O=C(c1ccccc1NS(=O)(=O)c1ccc(F)cc1)N1CCOCC1,-1,3%,15%,-13
CC(C)N(Cc1ccccc1)C(=O)COC(=O)/C=C/c1cnc2ccccc2n1,21*,3%,1%,50
COc1ccc(CCNC(=O)COC(=O)c2cc(=O)[nH]c3ccccc23)cc1,.,.,-7%,.
COc1ccc(C(=O)C2CCCN(C(=O)CCC3=NNC(=O)CC3)C2)c(C)c1 (stereo not drawn),-4,2%,0%,17
O=C(CCOc1cccc(Br)c1)NNC(=O)COc1ccc(F)cc1,.,.,0%,.
CC(C)c1nc(-c2ccc([N+](=O)[O-])cc2)cs1,39*,0%,8%,56*
CC1(C2CC2)NC(=O)N(CC(=O)NCC(=O)Nc2ccc(F)c(F)c2F)C1=O (stereo not drawn),.,.,0%,.
O=C(CCl)Nc1c2c(nn1-c1ccccc1)CSC2,4,-28%,-3%,-3
CC(C)(C)n1cnc2cc(NC(=O)c3ccco3)ccc21,25*,5%,2%,62*
SMILES,Cycloheximide cs,NS1 inh,SARS PLpro yeast,Shiga toxin inh
O=C(O)c1ccc(/C=N\Nc2ccc(S(=O)(=O)N3CCOCC3)cc2[N+](=O)[O-])cc1,-3,0%,2%,-3
CC(C)(C)c1ccc2c(c1)C(c1ccc3c(c1)OCO3)CC(=O)O2 (stereo not drawn),-3,.,-30%,i
COC(=O)[C@@]12CCCCN1[C@H](c1ccc(-c3ccc(C(C)=O)cc3)cc1)[C@@H]1C(=O)N(C)C(=O)[C@@H]12,.,.,-3%,.
Cc1cc(NC(=O)c2ccc3c(c2)OCCO3)ccc1NC(=O)c1cc2ccccc2o1,16*,-1%,0%,71*
C=C(C)C(=O)OCC(C)C,.,.,-4%,.
CCOc1ccc(OCc2ccc(C(=O)N3CCc4ccccc4C3)o2)cc1,18,-56%,-11%,29
O=S(=O)(Cc1ccccc1)c1ccccc1-c1nnc(-c2ccccc2)o1,4,7%,2%,-7
CC(=O)c1cccc(NC(=O)c2cnn(-c3ccccc3)c2C)c1,45*,-43%,1%,90*
Cc1c(C(=O)OCC(=O)N2CCCCC2C)oc2ccccc12 (stereo not drawn),.,.,-1%,.
Cc1cc(C)c(C#N)c(SCC2COc3ccccc3O2)n1 (stereo not drawn),21*,-12%,-15%,13
CC(C)CC(O)(c1ccccc1)C(CN1CCOCC1)c1ccccc1 (stereo not drawn),20*,-3%,-1%,18
O=C(OCC(=O)N1CCc2ccccc21)c1c2c(nc3ccccc13)CCCC2,34*,6%,-18%,62*
COc1cccc(Oc2nc(-c3ccncc3)nc3ccccc23)c1,-3,-1%,0%,-3
Cc1cccc(C)c1Nc1nc2ccccc2o1,-4,-10%,-1%,-4
CC(C)(C)n1ncc2c(=O)n(CC(=O)N3CCc4ccccc43)cnc21,12*,5%,0%,69*
CCCc1nn(C)c2c(=O)[nH]c(-c3cc(S(=O)(=O)Nc4ccc(NC(C)=O)cc4)ccc3OCC)nc12,-2,-5%,0%,-19
COc1ccc(NC(=O)CC2CCCCC2)cc1OC,27*,-11%,1%,36
O=S(=O)(NCCC1=CCCCC1)c1ccc(OC(F)(F)F)cc1,.,.,-1%,.
O=C(O)c1ccc(S(=O)(=O)c2ccc3c(c2)C(=O)N(NC(=O)c2cccnc2)C3=O)cc1,24*,2%,1%,17
Cc1ccc(OCCn2nc3ccccc3n2)c(C)c1,32*,-21%,-3%,38*
C[N+](C)(C)C[C@H](O)CC(=O)[O-],.,.,-8%,.
Clc1cccc(Cl)c1C1=NOC(c2nnc(-c3ccccc3)o2)C1 (stereo not drawn),50*,13%,-9%,108*
Cc1cccc(NC(=O)c2ccc([N+](=O)[O-])o2)c1C,-4,.,-3%,-14
Cc1ccc(C(=O)N=c2sccn2C)cc1S(=O)(=O)N1CCOCC1,.,.,0%,.
CN(C)S(=O)(=O)c1cccc(COC(=O)c2ccc(Cl)cc2O)c1,45*,1%,-6%,106*
SMILES,Cycloheximide cs,NS1 inh,SARS PLpro yeast,Shiga toxin inh
CSc1ccccc1-c1nnc(-c2ccccc2)o1,59*,-11%,-10%,95*
O=C(NCc1ccccn1)c1ccc(Br)s1,17*,-3%,-1%,32*
O=C1CCCC(O)=C1N=Nc1ccc(Cl)c(Cl)c1,23*,.,0%,15
COCCN1C(=O)C(CC(=O)Nc2ccccc2)SC1=Nc1ccc(OC)cc1 (stereo not drawn),-10,1%,0%,-4
CC(C)NC(=O)C1c2ccccc2Oc2ccccc21,-3,3%,1%,29
CCOc1ccc(-n2nnnc2-c2nc3ccccc3s2)cc1,60*,9%,12%,138*
O=C(COc1ccc(-n2cnnn2)cc1)Nc1ccccc1OC(F)F,.,.,-3%,.
CCc1nc(-c2ccc(C)nc2OC)no1,8,-9%,0%,-1
O=C(Nc1ccc2nc3n(c(=O)c2c1)CCCCC3)c1ccccn1,36*,-113%,-38%,59*
